Assay results from PubChem BioAssay (NCATS).
Records with an inconclusive call do not appear. Activity calls are given as the source filed them. Calls follow the shape of the dose curve; as a rule, active = well fitted curve in the direction sought with a large enough effect; inconclusive = small, poorly fitted or top-dose-only effect, or another doubt; inactive = no such curve, though single readings can be large; an effect the other way counts as inactive or inconclusive.

Key:
[1] = S16 Schwann cell viability assay (CellTiter-Glo assay) (AID 624031);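 also: cellular ATP luminescence as a viability measure; nearly all actives have a fitted effect of over 70% in size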
In short: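 Native S16 Schwann cells (rat), serum-containing medium, overnight attachment then 24 h drug exposure at 37 °C/5% CO2. CellTiter-Glo ATP signal; normalized to cell-free and vehicle wells.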

[2] = test system: 3D7; test: qHTS profiling for inhibitors of Plasmodium falciparum proliferation (AID 504749); also: nearly all actives have a fitted effect of over 60% in size; also: potency is read from the fitted curve at half-maximal effect; details: P. falciparum in erythrocytes, SYBR Green DNA, 72 h; series mostly up to 12.8 µM
In short: (§1)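 P. falciparum-infected erythrocytes (0.3% parasitemia, 2.5% hematocrit) incubated with compound 72 h at 37 C, 5% CO2. Parasite DNA detected by SYBR Green after lysis, overnight at room temperature; normalised to 0.29 uM artemisinin and DMSO.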

[3] = test system: ATS189; test: as above; details: P. falciparum in erythrocytes, SYBR Green DNA, 72 h; series mostly up to 12.8 µM
In short: as §1

[4] = test system: CP191; test: as above; details: P. falciparum in erythrocytes, SYBR Green DNA, 72 h; series mostly up to 12.8 µM
In short: as §1

[5] = test system: CP201; test: as above; details: P. falciparum in erythrocytes, SYBR Green DNA, 72 h; series mostly up to 12.8 µM
In short: as §1

[6] = test system: CP217; test: as above; details: P. falciparum in erythrocytes, SYBR Green DNA, 72 h; series mostly up to 12.8 µM
In short: as §1

[7] = test system: CP256; test: as above; details: P. falciparum in erythrocytes, SYBR Green DNA, 72 h; series mostly up to 12.8 µM
In short: as §1

[8] = test system: CP315; test: as above; details: P. falciparum in erythrocytes, SYBR Green DNA, 72 h; series mostly up to 12.8 µM
In short: as §1

[9] = test system: CP329; test: as above; details: P. falciparum in erythrocytes, SYBR Green DNA, 72 h; series mostly up to 12.8 µM
In short: as §1

[10] = test system: ECU; test: as above; details: P. falciparum in erythrocytes, SYBR Green DNA, 72 h; series mostly up to 12.8 µM
In short: as §1

[11] = test system: FAB9; test: as above; details: P. falciparum in erythrocytes, SYBR Green DNA, 72 h; series mostly up to 12.8 µM
In short: as §1

[12] = test system: JCK; test: as above; details: P. falciparum in erythrocytes, SYBR Green DNA, 72 h; series mostly up to 12.8 µM
In short: as §1

[13] = test system: N140; test: as above; details: P. falciparum in erythrocytes, SYBR Green DNA, 72 h; series mostly up to 12.8 µM
In short: as §1

[14] = test system: PAD; test: as above; details: P. falciparum in erythrocytes, SYBR Green DNA, 72 h; series mostly up to 12.8 µM
In short: as §1

[15] = test system: PC49; test: as above; details: P. falciparum in erythrocytes, SYBR Green DNA, 72 h; series mostly up to 12.8 µM
In short: as §1

[16] = test system: TAB113; test: as above; details: P. falciparum in erythrocytes, SYBR Green DNA, 72 h; series mostly up to 12.8 µM
In short: as §1

[17] = test system: TAB165; test: as above; details: P. falciparum in erythrocytes, SYBR Green DNA, 72 h; series mostly up to 12.8 µM
In short: as §1

[18] = test system: W2; test: as above; details: P. falciparum in erythrocytes, SYBR Green DNA, 72 h; series mostly up to 12.8 µM
In short: as §1

[19] = test system: CP237; test: as above; details: P. falciparum in erythrocytes, SYBR Green DNA, 72 h; series mostly up to 12.8 µM
In short: as §1

[20] = test system: DIV14; test: as above; details: P. falciparum in erythrocytes, SYBR Green DNA, 72 h; series mostly up to 12.8 µM
In short: as §1

Measured: Potency

CC[C@](C)(CN(C)C)OC(=O)c1ccccc1
active: [18] 2.87 µM
not listed: [19] | [20]
inactive: all other assays above

Cc1cccc(CN2CCN([C@@H](c3ccccc3)c3ccc(Cl)cc3)CC2)c1
active: [18] 3.22 µM
inactive: [1] | [5] | [19] | [7] | [8] | [9] | [11] | [12] | [15]

Cc1ccsc1/C=C\C1=NCCCN1C
inactive: all assays above

Cc1onc(-c2ccccc2Cl)c1C(=O)N[C@H]1C(=O)N2[C@H]1SC(C)(C)[C@H]2C(=O)O
inactive: all assays above

C[C@H](O)Cn1cnc2c1c(=O)n(C)c(=O)n2C
inactive: all assays above

C[C@@H](CNC1CCCCC1)OC(=O)c1ccccc1
active: [3] 3.16 µM | [19] 3.16 µM | [20] 3.61 µM | [14] 3.16 µM | [18] 2.28 µM
inactive: [1] | [5] | [8] | [9]

CCN1CCC[C@@H](OC(=O)C(c2ccccc2)c2ccccc2)C1
active: [19] 1.78 µM | [18] 1.44 µM
not listed: [3] | [7] | [13] | [14] | [15] | [17] | [20]
inactive: all other assays above

CCOC(=O)Oc1c(OC)cc(C(=O)O[C@H]2C[C@H]3CN4CCc5c([nH]c6cc(OC)ccc56)[C@@H]4C[C@H]3[C@@H](C(=O)OC)[C@@H]2OC)cc1OC
active: [2] 3.16 µM | [19] 3.16 µM | [20] 5.73 µM | [13] 3.55 µM | [14] 3.55 µM | [16] 3.98 µM | [17] 3.55 µM | [18] 2.56 µM
